Reference: PubChem BioAssay
Active and inactive are the calls of the source.

Columns and labels:
[1] = tested on: PRMT1 (protein arginine N-methyltransferase 1); experiment: PRMT1 binders on small-molecule microarrays, primary screen, biochemical, small-molecule microarray, 635 nm fluorescence (AID 1088); conditions: small-molecule microarray binding, higher = more signal;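 further: binding of Prmt1 protein to compounds spotted on small-molecule microarray slides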
[2] = yeast growth modulation, basal conditions, primary screen, YJM789 clinical isolate, OD600, 24 h (AID 1089);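 further: growth of clinical yeast isolate S. cerevisiae YJM 789 seeded 1000 cells per well; test concentration not given here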; conditions: S. cerevisiae YJM789 growth, higher = more signal, called active from +8 up or from −8 down
[3] = fission yeast growth modulation, primary screen, strain 972, OD600, 24 h, no modulator (AID 1090);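 further: basal condition with compound alone and no growth modifier present; test concentration not given here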; conditions: S. pombe 972 growth, higher = more signal, called active from +8 up or from −8 down
[4] = S. cerevisiae growth modulation with rapamycin, primary screen, strain BY4716, OD600, 96 h (AID 1091); conditions: higher = more signal, called active from +8 up or from −8 down; further: test concentration not given here
[5] = target: Torsin-1A-interacting protein 2 (Homo sapiens) (UniProt Q8NFQ8); experiment: LULL1 binders on small-molecule microarray, primary screen, cell lysate, human LULL1 lysate, 635/667 nm fluorescence (AID 1092); conditions: hLULL1 lysate binding, 635 nm fluorescence, higher = more signal;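 further: probe is lysate of COS7 cells overexpressing human LULL1; score merges per-feature 667 nm fluorescence with signal-to-noise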
Chain of Torsin-1A-interacting protein 2 (Homo sapiens) (Q8NFQ8 whole entry, looked up): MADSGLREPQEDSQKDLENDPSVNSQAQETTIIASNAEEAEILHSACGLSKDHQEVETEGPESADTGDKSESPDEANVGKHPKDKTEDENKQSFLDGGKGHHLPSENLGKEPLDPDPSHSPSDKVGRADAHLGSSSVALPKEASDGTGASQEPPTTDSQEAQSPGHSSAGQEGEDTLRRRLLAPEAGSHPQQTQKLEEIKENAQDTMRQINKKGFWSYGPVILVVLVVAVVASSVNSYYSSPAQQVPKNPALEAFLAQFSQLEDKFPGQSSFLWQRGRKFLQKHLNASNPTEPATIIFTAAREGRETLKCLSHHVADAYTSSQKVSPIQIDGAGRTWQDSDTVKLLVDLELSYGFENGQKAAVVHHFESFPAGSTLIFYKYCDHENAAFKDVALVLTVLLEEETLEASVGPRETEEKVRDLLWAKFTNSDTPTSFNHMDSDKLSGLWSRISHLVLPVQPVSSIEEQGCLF

[6] = E. coli growth modulation, two-sided OD650, primary screen, E. coli filamentation project, strain DRC41, 24 h (AID 1093); conditions: OD650, 24 h, higher = more signal, called active from +8 up or from −8 down;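 further: MC1000 strain lacking acrAB efflux and sulA so SOS filamentation is blocked; test concentration not given here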
[7] = small-molecule microarray binders of probe aLefty2, primary screen, biochemical, biotinylated probe, 635/667 nm fluorescence (AID 1094); conditions: higher = more signal;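 further: score merges spot fluorescence near 667 nm with spot signal-to-noise ratio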
[8] = tested on: Noggin (protein binding on small-molecule microarray); experiment: Noggin binders on small-molecule microarray, primary screen, biochemical, 635/667 nm fluorescence (AID 1095); conditions: 635 nm fluorescence, higher = more signal;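 further: score merges 667 nm feature fluorescence with signal to noise over triplicate slides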
[9] = target: Neurogenic locus notch homolog protein 3 (Homo sapiens) (UniProt Q9UM47); experiment: NOTCH3 binders on small-molecule microarray, primary screen, biochemical, 635/667 nm fluorescence (AID 1096); conditions: NOTCH3 binding, 635 nm fluorescence, higher = more signal
Chain of Neurogenic locus notch homolog protein 3 (Homo sapiens) (Q9UM47 whole entry, looked up): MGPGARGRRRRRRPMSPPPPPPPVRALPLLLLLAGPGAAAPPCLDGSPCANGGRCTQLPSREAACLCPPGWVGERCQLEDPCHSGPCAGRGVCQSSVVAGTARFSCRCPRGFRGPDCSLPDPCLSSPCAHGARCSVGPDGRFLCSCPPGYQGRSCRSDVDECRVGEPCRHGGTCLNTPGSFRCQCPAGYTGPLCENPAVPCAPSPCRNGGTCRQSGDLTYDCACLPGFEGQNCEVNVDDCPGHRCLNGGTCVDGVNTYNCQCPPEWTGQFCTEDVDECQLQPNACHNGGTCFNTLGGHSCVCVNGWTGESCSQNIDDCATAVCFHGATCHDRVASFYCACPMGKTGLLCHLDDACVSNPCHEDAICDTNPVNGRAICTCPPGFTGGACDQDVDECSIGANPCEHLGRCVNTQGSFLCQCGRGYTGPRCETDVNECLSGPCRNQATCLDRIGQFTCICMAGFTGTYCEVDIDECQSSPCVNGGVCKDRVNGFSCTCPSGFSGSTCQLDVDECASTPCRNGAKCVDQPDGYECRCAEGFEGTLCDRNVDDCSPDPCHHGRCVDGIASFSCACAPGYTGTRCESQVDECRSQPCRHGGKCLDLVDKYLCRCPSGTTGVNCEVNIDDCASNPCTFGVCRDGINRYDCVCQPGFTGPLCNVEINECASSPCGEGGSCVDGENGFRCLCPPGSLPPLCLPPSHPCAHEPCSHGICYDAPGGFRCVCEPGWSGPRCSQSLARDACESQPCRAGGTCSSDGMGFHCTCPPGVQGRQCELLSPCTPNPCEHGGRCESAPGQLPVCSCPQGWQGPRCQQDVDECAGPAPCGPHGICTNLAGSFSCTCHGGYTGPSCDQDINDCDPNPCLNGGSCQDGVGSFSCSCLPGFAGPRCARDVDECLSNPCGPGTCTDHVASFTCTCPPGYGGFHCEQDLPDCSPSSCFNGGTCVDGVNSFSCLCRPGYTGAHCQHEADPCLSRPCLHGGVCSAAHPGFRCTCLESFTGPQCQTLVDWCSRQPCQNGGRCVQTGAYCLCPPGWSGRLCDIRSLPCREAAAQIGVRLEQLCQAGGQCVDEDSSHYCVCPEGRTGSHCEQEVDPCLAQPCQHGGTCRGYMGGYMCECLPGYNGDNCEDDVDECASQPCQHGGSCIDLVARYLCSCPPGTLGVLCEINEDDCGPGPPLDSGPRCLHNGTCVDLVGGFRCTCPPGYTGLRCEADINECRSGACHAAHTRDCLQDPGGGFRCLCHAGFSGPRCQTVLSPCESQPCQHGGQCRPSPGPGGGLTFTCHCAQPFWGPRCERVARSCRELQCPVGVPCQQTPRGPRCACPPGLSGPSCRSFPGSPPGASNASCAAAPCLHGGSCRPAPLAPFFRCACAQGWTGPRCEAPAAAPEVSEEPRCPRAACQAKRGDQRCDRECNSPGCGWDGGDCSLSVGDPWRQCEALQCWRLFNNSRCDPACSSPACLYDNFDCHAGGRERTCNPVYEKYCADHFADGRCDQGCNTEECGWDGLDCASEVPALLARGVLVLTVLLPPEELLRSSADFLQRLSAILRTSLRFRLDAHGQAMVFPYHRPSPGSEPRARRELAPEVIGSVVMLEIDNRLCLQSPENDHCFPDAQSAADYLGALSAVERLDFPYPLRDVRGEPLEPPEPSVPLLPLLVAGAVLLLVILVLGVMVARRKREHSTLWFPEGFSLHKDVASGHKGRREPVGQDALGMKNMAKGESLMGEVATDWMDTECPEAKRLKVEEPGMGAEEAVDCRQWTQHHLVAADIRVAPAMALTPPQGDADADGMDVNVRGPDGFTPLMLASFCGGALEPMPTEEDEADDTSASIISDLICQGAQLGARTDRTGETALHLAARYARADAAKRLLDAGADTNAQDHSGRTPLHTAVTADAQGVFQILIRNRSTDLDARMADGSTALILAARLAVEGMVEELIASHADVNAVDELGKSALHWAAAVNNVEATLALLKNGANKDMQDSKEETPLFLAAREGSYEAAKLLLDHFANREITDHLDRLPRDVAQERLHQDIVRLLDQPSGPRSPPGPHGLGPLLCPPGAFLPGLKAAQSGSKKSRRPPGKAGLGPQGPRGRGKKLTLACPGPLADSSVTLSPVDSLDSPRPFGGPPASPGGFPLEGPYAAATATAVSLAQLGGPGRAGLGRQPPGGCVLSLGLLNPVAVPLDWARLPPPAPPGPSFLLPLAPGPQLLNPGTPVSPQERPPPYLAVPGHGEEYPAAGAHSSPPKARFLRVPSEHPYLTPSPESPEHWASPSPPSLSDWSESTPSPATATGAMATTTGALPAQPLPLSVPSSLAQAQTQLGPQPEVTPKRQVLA

[10] = small-molecule microarray binders of probe aEGFR, primary screen, biochemical, biotinylated probe, 635/667 nm fluorescence (AID 1097); conditions: higher = more signal;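 further: probe is a biotinylated anti-EGFR antibody binding compounds printed on slides; score combines fluorescence near 667 nm and signal to noise of each spot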

CC(=O)OC[C@H]1O[C@H](CCON=C[C@@H](C)[C@H](OCc2ccccc2)C(C)C)C=C[C@@H]1OC(C)=O
composite z-score [1]: 1.12
z-score [2]: -0.283 (inactive)
z-score [3]: -0.205 (inactive)
z-score [4]: -0.3 (inactive)
composite z-score [5]: -0.169
z-score [6]: -0.608 (inactive)
composite z-score [7]: -0.138
composite z-score [8]: 0.559
composite z-score [9]: 0.226
composite z-score [10]: -0.0093

O=C1[C@H]2[C@H]3[C@H](O)[C@H](O)CC(=NO[C@@H]4O[C@H](CO)[C@@H](O)[C@H](O)[C@H]4O)[C@@H]3CC[C@H]2C(=O)N1Cc1ccccc1
composite z-score [1]: 0.346
z-score [2]: -0.3 (inactive)
z-score [3]: -0.13 (inactive)
z-score [4]: -0.556 (inactive)
composite z-score [5]: 0.218
z-score [6]: 0.0628 (inactive)
composite z-score [7]: -0.103
composite z-score [8]: 0.574
composite z-score [9]: 0.433
composite z-score [10]: 0.0673

CO[C@@H]1COC(=O)[C@@H]2CCCN2C(=O)[C@@H](C)COC(=O)[C@H](COCc2ccccc2)NC(=O)CC=C[C@H]1C
composite z-score [1]: 0.705
z-score [2]: 0.953 (inactive)
z-score [3]: 0.263 (inactive)
z-score [4]: 0.458 (inactive)
composite z-score [5]: 0.445
z-score [6]: -1.99 (inactive)
composite z-score [7]: -0.236
composite z-score [8]: 0.529
composite z-score [9]: 0.554
composite z-score [10]: -0.198

C=CC[C@@H]1C=C[C@H](ON=C(C)CCN2CCc3nc(CC)c(CC)cc3C2)[C@@H](CO)O1
composite z-score [1]: 1.21
z-score [2]: -1.12 (inactive)
z-score [3]: -0.0455 (inactive)
z-score [4]: -0.384 (inactive)
composite z-score [5]: 1.07
z-score [6]: 0.544 (inactive)
composite z-score [7]: 0.0522
composite z-score [8]: 0.981
composite z-score [9]: 0.717
composite z-score [10]: -0.0435

C#C[C@@H](CC)O[Si](C#Cc1ccc(Oc2ccccc2)cc1)(C(C)C)C(C)C
composite z-score [1]: 1.29
z-score [2]: 0.356 (inactive)
z-score [3]: -0.951 (inactive)
z-score [4]: 1 (inactive)
composite z-score [5]: 0.964
z-score [6]: -0.44 (inactive)
composite z-score [7]: -0.152
composite z-score [8]: 0.269
composite z-score [9]: 0.916
composite z-score [10]: -0.0028

CO[C@H]1COC(=O)[C@H](C)COC(=O)CC=C[C@@H](C)[C@H](OC)COC(=O)CC=C[C@@H]1C
composite z-score [1]: 0.438
z-score [2]: 0.0305 (inactive)
z-score [3]: -0.818 (inactive)
z-score [4]: -0.147 (inactive)
composite z-score [5]: -0.798
z-score [6]: 0.614 (inactive)
composite z-score [7]: -0.233
composite z-score [8]: 0.638
composite z-score [9]: 0.336
composite z-score [10]: -0.0302

CC=CC1=C(CO)[C@H](O)[C@H]2O[C@H]2[C@H]1O
composite z-score [1]: 1.23
z-score [2]: 0.505 (inactive)
z-score [3]: 0.317 (inactive)
z-score [4]: 1.12 (inactive)
composite z-score [5]: -0.0789
z-score [6]: 0.131 (inactive)
composite z-score [7]: -0.24
composite z-score [8]: 0.834
composite z-score [9]: 0.67
composite z-score [10]: -0.0382

COC(=O)[C@H](C)NC(=O)CCC1CC(OC(=O)NCc2cccc3ccccc23)CC2(CCCC(COC(=O)NCCc3ccc(Cl)cc3)O2)O1 (stereo not given in full)
composite z-score [1]: 1.27
z-score [2]: -0.915 (inactive)
z-score [3]: -0.253 (inactive)
z-score [4]: 0.511 (inactive)
composite z-score [5]: 1.57
z-score [6]: 0.129 (inactive)
composite z-score [7]: -0.145
composite z-score [8]: 0.328
composite z-score [9]: 1.13
composite z-score [10]: -0.0967

CC(=O)OC[C@H]1O[C@@H](ON=C(C)CCN2CCc3nc(-c4ccccc4)c(-c4ccccc4)cc3C2)[C@H](OC(C)=O)[C@@H](OC(C)=O)[C@@H]1OC(C)=O
composite z-score [1]: 1.51
z-score [2]: 0.0264 (inactive)
z-score [3]: -1.03 (inactive)
z-score [4]: -3.53 (inactive)
composite z-score [5]: 2.27
z-score [6]: -0.395 (inactive)
composite z-score [7]: 0.0754
composite z-score [8]: 0.591
composite z-score [9]: 1.09
composite z-score [10]: 0.0291

Cc1cc2c(c(=O)o1)[C@H](O)[C@H]1O[C@H]1C2=O
composite z-score [1]: 0.527
z-score [2]: 0.228 (inactive)
z-score [3]: -4.24 (inactive)
z-score [4]: -0.643 (inactive)
composite z-score [5]: -0.186
z-score [6]: -1.02 (inactive)
composite z-score [7]: -0.0569
composite z-score [8]: 0.651
composite z-score [9]: 0.312
composite z-score [10]: -0.0007

CC(C)[Si]1(C(C)C)O[C@@H](c2ccccc2)c2cc(C3CC3)nc(-c3ccccc3)c21
composite z-score [1]: 0.0587
z-score [2]: -0.443 (inactive)
z-score [3]: -5.5 (inactive)
z-score [4]: -0.215 (inactive)
composite z-score [5]: -0.332
z-score [6]: -0.867 (inactive)
composite z-score [7]: -0.34
composite z-score [8]: -0.207
composite z-score [9]: 0.492
composite z-score [10]: -0.0304

CCOc1ccc(N2C(=O)/C(=C/C=C/c3ccccc3OC)S(=O)(=O)C2c2cccc([N+](=O)[O-])c2)cc1 (stereo not given)
composite z-score [1]: -0.167
z-score [2]: -3.8 (inactive)
z-score [3]: -3.13 (inactive)
z-score [4]: 0.648 (inactive)
composite z-score [5]: 0.236
z-score [6]: 0.841 (inactive)
composite z-score [7]: -0.0342
composite z-score [8]: 0.39
composite z-score [9]: 0.638
composite z-score [10]: -0.103

CC(=O)OC[C@H]1O[C@H](C#CCCCc2ccccc2)C=C[C@@H]1OC(C)=O
composite z-score [1]: 0.351
z-score [2]: 0.458 (inactive)
z-score [3]: -19.5 (active)
z-score [4]: -0.967 (inactive)
composite z-score [5]: 1.01
z-score [6]: 0.0065 (inactive)
composite z-score [7]: -0.239
composite z-score [8]: 0.66
composite z-score [9]: 0.389
composite z-score [10]: -0.0703

COC(=O)C1=C(C)[C@@H](O)[C@@H](C)[C@H](c2c(OC)c(OC)c(C)c(OC)c2OC)O1
composite z-score [1]: -0.462
z-score [2]: 0.645 (inactive)
z-score [3]: 0.629 (inactive)
z-score [4]: -0.22 (inactive)
composite z-score [5]: -0.166
z-score [6]: 0.164 (inactive)
composite z-score [7]: -0.142
composite z-score [8]: 0.461
composite z-score [9]: 0.105
composite z-score [10]: -0.106
